G9a inh – G9a (human) methyltransferase inhibition; Q96KQ7; G9a H3K9 monomethylation, AlphaScreen, 2 h; Potency, µM (series often up to 102 µM), without a hit: at the top dose activity, negative = inhibition, most hits filed as inhibitors; 8.8% of 350,000 active; AID 504332; note: % is set by controls: 0 for no effect and ±100 for the full control effect; nearly all actives have a fitted effect of over 75% in size
Target sequence (Q96KQ7 913-1193 limits assumed): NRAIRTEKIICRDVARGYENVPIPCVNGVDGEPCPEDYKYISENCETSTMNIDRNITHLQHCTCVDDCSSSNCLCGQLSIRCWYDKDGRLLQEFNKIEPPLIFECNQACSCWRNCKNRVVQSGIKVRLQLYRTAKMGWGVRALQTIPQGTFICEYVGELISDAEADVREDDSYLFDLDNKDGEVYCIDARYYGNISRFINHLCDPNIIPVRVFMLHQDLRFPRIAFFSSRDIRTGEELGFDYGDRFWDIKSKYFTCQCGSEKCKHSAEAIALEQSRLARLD
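Compounds were preincubated with 20 nM G9a for 15 min, after which biotinylated H3K9 peptide (500 nM) and SAM (20 uM) started a 2 h room-temperature reaction. Monomethylated product was quantified by antibody-based AlphaScreen chemiluminescence.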
JMJD2A Tudor inh – inhibitors of human JMJD2A Tudor domain; AlphaScreen JMJD2A-Tudor / H3K4me3 peptide binding; Potency, µM (doses to about 114 µM), for the others: at the highest dose activity change, negative = inhibition, usual class: inhibitors; 4.4% of 390,000 active; AID 504339; note: % is set by controls: 0 for no effect and ±100 for the full control effect; nearly all actives have a fitted effect of over 50% in size
HP1b binding inh – blocks HP1-beta chromodomain binding to methylated histone tails; P83916; 0.56% of 390,000 active; AlphaScreen HP1-beta / biotin-H3K9me3 peptide binding; Potency, µM (titrated, usually from 114 µM), for inactives: at the highest dose activity change, negative = inhibition, usual class: inhibitors; note: nearly all actives have a fitted effect of over 70% in size
Target sequence (P83916 whole entry, looked up): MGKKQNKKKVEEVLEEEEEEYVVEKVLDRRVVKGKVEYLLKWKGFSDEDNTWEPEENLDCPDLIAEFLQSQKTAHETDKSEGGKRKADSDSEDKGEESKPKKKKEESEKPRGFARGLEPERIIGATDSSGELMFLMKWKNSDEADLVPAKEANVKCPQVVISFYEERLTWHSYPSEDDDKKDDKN
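AlphaScreen: HP1-beta (50 nM) preformed 30 min with biotin-H3(1-18)K9me3 peptide (50 nM) in PBS pH 7.4, 0.01% Tween-20. Compound added for 30 min at RT, then streptavidin donor/nickel chelate acceptor beads (10 ug/mL) for 30 min.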
BAZ2B inh – inhibitors of human BAZ2B bromodomain; Q9UIF8; AlphaScreen BAZ2B-H3K14Ac peptide displacement; Potency, µM (doses to about 114 µM), inactives show at the highest dose activity change, negative = inhibition, actives largely listed as inhibitors; 4.4% of 360,000 active; AID 504333; note: % is set by controls: 0 for no effect and ±100 for the full control effect; nearly all actives have a fitted effect of over 60% in size
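AlphaScreen luminescence quantifies BAZ2B engagement of H3K14Ac peptide; the protein and biotinylated peptide are both at 50 nM final, buffer PBS pH 7.4 with 0.01% Tween-20, all steps at room temperature.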
GLS inh – inhibitors of human glutaminase (GLS); GLS enzymatic activity, qHTS titration; AID 624170; O94925; Potency, µM (titrated, usually from 45.5 µM), inactives show at the highest dose activity change, negative = inhibition, most hits filed as inhibitors; 0.21% of 410,000 active; note: % is set by controls: 0 for no effect and ±100 for the full control effect
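hKGA in 45 mM KH2PO4 (pH 8.2), 0.02% Tween-20 with compound, then 1mM L-Glutamine (stock as added) plus glutamate oxidase/HRP/Amplex red coupling mix. Fluorescence read initially and after 30 min at RT; signal change reflects glutamate formation.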
Numbers without * were called inactive; u = inconclusive; x = not tested or not shown; ! = not active in a repeat; [ ] = dose if it differs, or a comment. Rows were chosen to be rich in hits. Some 10% of all compounds tested hit in one or more screens of this group. Calls come from the whole dose curve; as a rule, active = well fitted curve in the direction sought with a large enough effect; inconclusive = small, poorly fitted or top-dose-only effect, or another doubt; inactive = no such curve, though single readings can be large; an effect the other way counts as inactive or inconclusive. Potency is the fitted concentration of half-maximal effect.

SMILES | G9a inh | JMJD2A Tudor inh | HP1b binding inh | BAZ2B inh | GLS inh
O=C(c1cc(-c2ccccc2)on1)N1CCCCCC1 | -9% | -4% | 0% | 9% | 0%
COc1cccc(-n2c(Cn3nc(C(F)F)cc3C(F)F)n[nH]c2=S)c1 | 8.9µM* | 45µM* | 4% | 4% | 3%
NS(=O)(=O)c1ccccc1NC(=S)Nc1ccccc1S(N)(=O)=O | 7% | -5% | 36% | -2% | 0%
CC(=O)c1ccc(C2CC34CNS(=O)(=O)C3CC2O4)cc1 (stereo not given) | x | 79µM* | -23% | x | x
Cc1ccn2c(NC3CCCC3)c(-c3cccs3)nc2c1 | 45µM* | 10µM* | -11% | u | u
COc1cc(CN2CCc3nc(Nc4ccc5c(c4)OCCO5)ncc3C2)cc(OC)c1OC | -17%[12.7 µM] | u | -14% | u | 16%
O=C(NC12CC3CC(CC(C3)C1)C2)c1ccccc1 | 47% | -6% | 3% | -1% | -1%
CC(C)C(C)NC(=O)CN1C(=O)NC(c2ccccc2)(c2ccccc2)C1=O (stereo not given) | 0% | -5% | 18% | -12% | -15%
Cc1sc2nc(CSc3nnnn3-c3ccc(Cl)cc3)[nH]c(=O)c2c1C | u | -22% | 4% | 1% | -5%
CCOC(=O)c1nc(C)[nH]c1C(=O)OCC | u | 18µM* | 7% | 79µM* | 13%
N#CC(C(=S)Nc1ccccc1)c1nc2ccccc2[nH]1 (stereo not given) | 7%[59 µM] | -29% | 7% | -6% | u
Cc1cc(=O)[nH]c2c1c(C)nn2-c1ccccc1 | -11%[59 µM] | -9% | 10% | 0% | 1%
COC(=O)Cc1n[nH]c(=S)[nH]c1=O | 0%[59 µM] | 79µM* | 0% | -34% | -4%
CCCCN(C)C(=O)c1cc2c(s1)-c1ccccc1S(=O)(=O)C2 | 0%[59 µM] | -13% | 20% | 1% | 1%
O=C(CSc1nnnn1C1CCCCC1)N1CCc2ccccc21 | -1%[12.7 µM] | -6% | 24% | 7% | -4%
O=c1c2ccccc2c(C=Nc2cccc(S(=O)(=O)NC3=NCCCCC3)c2)c(O)n1Cc1ccccc1 | -43%[12.7 µM] | -16%[11.4 µM] | 25% | -13% | 1%
O=C(O)c1ccc(/C=N\Nc2ccc(S(=O)(=O)N3CCOCC3)cc2[N+](=O)[O-])cc1 | 50µM* | u | -1% | u | 1%
OCC[C@H]1C[C@H](O)[C@@H](O)[C@]2(Cc3ccccc3O2)O1 | -1%[12.7 µM] | -4% | 44% | 11% | -3%
COc1cc(NC(=O)Cn2c(=O)n(CC3CCC(C(=O)NCCc4ccccc4)CC3)c(=O)c3ccccc32)cc(OC)c1 (stereo not given) | -5%[59 µM] | -3% | 10% | -8% | 0%
COc1ccc(NS(=O)(=O)c2ccc(NC(=S)NC(=O)c3cccnc3)cc2)nn1 | 28µM* | 0%[11.4 µM] | -10% | -30% | -21%
Cc1ccc(NC(=O)C2CCN(c3nn4cc(-c5ccc(C)cc5)nc4s3)CC2)cc1 | u | u | 39% | 4% | 0%
Cn1c(=O)c(=O)n(C)c2cc(N3CCOCC3)c(NS(=O)(=O)c3ccc(Br)cc3)cc21 | 35µM* | u | -4% | u | 14%
Cc1cccc(NC(=O)c2sc3nc4c(cc3c2N)CN(Cc2ccccc2)CC4)c1 | -2%[59 µM] | 5% | 26% | -9% | -9%
O=c1c2nccnc2[nH]c(=S)n1Cc1ccccc1Cl | -48% | -12% | 50% | u | 10µM*
CCn1c2ccccc2c2cc(CN3CCN(Cc4ccccc4F)CC3)ccc21 | 2µM* | 4µM* | u | 16µM* | 7%
SMILES | G9a inh | JMJD2A Tudor inh | HP1b binding inh | BAZ2B inh | GLS inh
C[n+]1c(-c2ccccc2)cc2c(=Cc3ccccc3)c3ccccc3n21 | x | 40µM* | u | x | -25%
Cn1c(=O)c2c(-c3ccccc3)n(Cc3ccccn3)cc2n(C)c1=O | u | -29% | 48% | 50µM* | 10%
Cc1cc(CN(C)C(=O)CC2C(=O)NCCN2Cc2c(F)cccc2Cl)n[nH]1 (stereo not given) | 40µM* | 9% | 24% | 33% | -12%
O=C(COC(=O)C1CCC1)Nc1ccc(OC(F)F)cc1 | 18%[2.33 µM] | 3% | 41% | 13% | 0%
Nc1ccc2c(c1)N1CCN=C1S2 | 7.1µM* | -17% | -16% | -6% | 3%
COc1ccc(-c2ccc(/C=C3/C(=N)N4C(C)=CSC4=NC3=O)o2)c([N+](=O)[O-])c1 | 7.1µM* | u | -30% | u | -9%
O=C(CSc1nnc(Nc2ccccc2)s1)Nc1ccc(S(=O)(=O)N2CCOCC2)cc1 | 8.9µM* | -11% | 21% | -1% | 11%
Cc1ccc(-c2nc(NCc3ccco3)c3ccccc3n2)cc1 | u | -32% | -6% | -30% | -4%
Oc1c(C(c2ccc(Cl)cc2Cl)N2CCN(Cc3ccccc3)CC2)sc2nc(-c3ccco3)nn12 (stereo not given) | 13µM* | u | u | u | 5%
COc1ccc(/C=N/NC(=O)c2c(Br)cnn2C)c2ccccc12 | -2% | -10% | 33% | -38% | -2%
COc1ccc(CC(=O)OCC(=O)NCc2ccc(Cl)cc2)cc1 | 11% | -3% | 40% | -2% | 10%
Cc1ccc(S(=O)(=O)c2nc(-c3ccccc3)oc2N2CCCC2)cc1 | 1.3µM* | 28µM* | u | u | 8%
CCCOc1ccc(C(=O)Nc2cccnc2)cc1 | x | 1% | 32% | 2% | 0%
CCCc1cc(=O)[nH]c(SCC(=O)c2cc(C)n(C)c2C)n1 | 50µM* | -32% | 17% | -35% | -3%
COc1ccccc1NS(=O)(=O)c1cccc(C(=O)N/N=C(\C)c2ccc(-n3ccnc3)cc2)c1 | -30%[59 µM] | -23% | 32% | -4% | 7%
O=C(CSc1ccccc1)Nc1ccc2c(c1)OCCO2 | 79µM* | -10% | 20% | -5% | -9%
Cc1ccc(Nc2nnc(SCC(=O)Nc3cccc(S(=O)(=O)NC4=NCCCCC4)c3)s2)cc1 | -2%[2.33 µM] | -36% | 0% | u | 13%
CCc1ccccc1N1CSC2=C(C#N)C(c3ccccc3F)CC(=O)N2C1 (stereo not given) | 0.79µM* | 22µM* | u | 56µM* | 0%
Cn1c(O)c(N=NC(=O)C2COc3ccccc3O2)c2ccccc21 (stereo not given) | 1%[12.7 µM] | u | u | -36% | -1%
CSc1ccc(-c2nnc(NC(=O)c3ccc4c(c3)OCCO4)o2)cc1 | 52%[59 µM] | -19% | 14%[57 µM] | -7% | -14%
O=[N+]([O-])c1ccccc1/C=C/C=N/N1CCCCC1 | 40µM* | 18µM* | 50µM* | 20µM* | 4%
COc1ccc(N2CCN(C(=O)CCc3ccc(S(=O)(=O)NCC(C)C)cc3)CC2)cc1 | 7.1µM* | -32% | -10% | -35% | 35%
CC(C)(C)OC(=O)N[C@@H](C(=O)OC(C)(C)C)c1ccc(Br)cc1 | -3%[2.33 µM] | 17% | 92% | 8% | 1%
CCOC(=O)c1c(-c2ccc(C)cc2)csc1NC(=O)c1cc(-c2ccc(OC)cc2)on1 | 6%[59 µM] | -11% | 31% | -2% | -1%

Screening data deposited in PubChem BioAssay by National Center for Advancing Translational Sciences (NCATS).
